PLK1 PBD inh = PLK1 (human) polo-box domain binding inhibition | P53350 | Plk1 PBD binding of FITC phosphopeptide, fluorescence polarization | Potency, µM, for the others: max response, negative = inhibition, hits mostly inhibitors | hit rate 2.8% among 360,000 | AID 720504; further: series mostly up to about 57 µM; nearly all actives have a fitted effect of over 65% in size
VDR inhibitor = blocks the human vitamin D receptor | P11473 | VDR-SRC2-3 peptide fluorescence polarization, 2 h | Potency, µM, for inactives: max response, negative = inhibition, usual class: inhibitors | hit rate 0.93% among 400,000 | AID 504847
Target sequence (P11473 whole entry, looked up): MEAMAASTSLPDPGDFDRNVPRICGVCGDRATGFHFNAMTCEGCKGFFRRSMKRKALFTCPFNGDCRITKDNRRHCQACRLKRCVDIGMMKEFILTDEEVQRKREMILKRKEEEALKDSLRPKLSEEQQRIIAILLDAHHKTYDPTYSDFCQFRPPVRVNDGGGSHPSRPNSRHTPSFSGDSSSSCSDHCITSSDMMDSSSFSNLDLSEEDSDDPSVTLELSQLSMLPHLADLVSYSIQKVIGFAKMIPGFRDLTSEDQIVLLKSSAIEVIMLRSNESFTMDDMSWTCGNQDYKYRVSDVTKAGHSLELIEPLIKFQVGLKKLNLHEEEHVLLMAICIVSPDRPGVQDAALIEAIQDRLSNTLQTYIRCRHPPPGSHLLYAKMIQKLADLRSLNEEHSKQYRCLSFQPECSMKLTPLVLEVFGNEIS
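Inhibition of the VDR/SRC2-3 peptide interaction is quantified by fluorescence polarization. Compounds (23 nl, pintool) incubate with the reagents for 2 hours at ambient room temperature.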
GCN5L2 inh = inhibitors of human GCN5L2 histone acetyltransferase; Q92830; GCN5L2 HAT assay, ThioGlo1 CoA-SH fluorescence; Potency, µM (top dose mostly 58.9 µM), without a hit: at the top dose activity change, negative = inhibition, hits mostly inhibitors; hit rate 0.21% among 390,000; AID 504327
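GCN5L2 (20nM final) in 50mM HEPES, 0.1mM EDTA pH 7.5, 0.01% Tween-20 was preincubated 15 min at room temperature with compound, then given ThioGlo1 (50uM), H3(1-25) peptide (75uM) and acetyl-CoA (70uM); CoA-thiol fluorescence (Ex340/Em540) was read at 0 and 20 min.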
TDP1 inh = blocks human tyrosyl-DNA phosphodiesterase 1. Q9NUW8. recombinant TDP1, AlphaScreen DNA substrate cleavage. Potency, µM (top dose mostly 130 µM), for inactives: top-dose activity change, negative = inhibition, hits mostly inhibitors. hit rate 0.28% among 350,000; further: nearly all actives have a fitted effect of over 40% in size
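Recombinant human Tdp1 (E. coli-expressed, 1 nM final) preincubated with compounds 15 min at room temperature, then 5'-biotin/3'-phosphotyrosine-FITC DNA substrate (15 nM final) added for 5 min. AlphaScreen beads (10 ug/ml final) added 10 min; cleavage lowers signal.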
DT40 TDP1 no CPT = qHTS for Inhibitors of human tyrosyl-DNA phosphodiesterase 1 (TDP1): qHTS in cells in absence of CPT | hit rate 15% among 420,000 | DT40 Tdp1-/- hTDP1 cells, no CPT, ATP luminescence, 48 h | Potency, µM (series often up to 46.2 µM), without a hit: top-dose activity change, negative = growth inhibition, actives largely listed as inhibitors; further: nearly all actives have a fitted effect of over 55% in size
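Chicken DT40 Tdp1-/- cells complemented with human TDP1, screened without camptothecin (DMSO vehicle only), 400 cells/well. Compounds pin-transferred, cells incubated at 37 °C for at least 48 hr. Growth read as ATP-dependent luminescence (CellTiter-Glo, 30 min at RT).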
DT40 TDP1 CPT = growth inhibition of DT40 Tdp1-/-;hTDP1 cells with camptothecin (screen for TDP1 inhibitors) | chicken DT40 Tdp1-/-;hTDP1 cells + 20 nM CPT, ATP luminescence, 48 h | Potency, µM (series often up to 46.2 µM), without a hit: top-dose activity change, negative = growth inhibition, usual class: inhibitors | hit rate 12% among 420,000 | AID 686979; further: nearly all actives have a fitted effect of over 55% in size
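Chicken DT40 Tdp1-/- cells stably complemented with human TDP1 were seeded at 400 cells/well in medium containing 20 nM camptothecin, exposed to pin-transferred compounds, and grown at 37 °C for at least 48 hr. Viability was read as ATP luminescence.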
* = called active by the depositor; ? = inconclusive; . = not tested or not shown; [ ] = dose if it differs, or a comment. Hits are enriched below; roughly 18% of the tested compounds scored in any of these assays. The call rests on the fitted dose curve; in most records, active means well fitted curve in the direction sought with a large enough effect; inconclusive means small, poorly fitted or top-dose-only effect, or another doubt; inactive means no such curve, though single readings can be large; an effect the other way counts as inactive or inconclusive. On the % scale 0 is the no-effect control and ±100 the full control effect; potency means the concentration at half of the fitted maximal effect.

SMILES	PLK1 PBD inh	VDR inhibitor	GCN5L2 inh	TDP1 inh	DT40 TDP1 no CPT	DT40 TDP1 CPT
COCOc1ccc(C2CC(=O)c3c(OCOC)cc(OCOC)cc3O2)cc1 (stereo not given)	-2.0%	-12.1%	.	.	?	-18.4%
O=Cc1cc2ccccc2cc1O	.	.	.	.	-25.7%	?
COC(=O)[C@]12CCCCC=C1N(CCc1ccc(OC)c(OC)c1)C(=O)[C@H](CC(=O)NCCc1ccccc1OC)C2	-9.0%	.	.	.	18.4µM*	?
C[C@H]1Cc2c(COc3ccccc3)nc3c(c2CO1)CN(S(=O)(=O)c1ccc(Cl)c2nonc12)CC3	.	.	.	9.2%[12.3 µM]	.	.
CCn1nc(C)cc1C(=O)NCC1CCC2(CCN(Cc3ccccc3F)CC2)O1 (stereo not given)	.	.	.	.	?	-12.2%[9.04 µM]
COc1cc(C(=O)OCC(=O)NC2CCCCCC2)ccc1OCC(C)C	2.7%	-9.2%	-7.8%	-8.2%	3.26µM*	?
O=C1OC(c2ccccc2)(c2cc(Br)ccc2O)c2ccccc21 (stereo not given)	0.5%	-3.7%	.	.	?	18.4µM*
CCOC(=O)c1cc(-c2ccccc2)n(-c2cccc(C(=O)Nc3ccc(OCC)cc3)c2)c1C	.	4.2%	-10.4%	-7.6%	?	?
CCC1CCCCN1CCCNC(=O)c1[nH]c2ccccc2c1Sc1ccc(Cl)cc1 (stereo not given)	.	10.8%	-3.1%	5.7%	?	?
CC(=O)CCC(=O)N1CCC(n2c(C3CCCO3)nc3cc(C(F)(F)F)ccc32)CC1 (stereo not given)	.	.	.	.	-1.5%	-8.3%[9.04 µM]
COc1ccc(C(=O)N/N=C/c2cc3ccccc3[nH]c2=S)cc1	15µM*	-2.0%	-15.3%[0.501 µM]	9.5%	1.46µM*	1.46µM*
COc1cccc(C=NCCCN=Cc2cccc(OC)c2O)c1O	-16.1%	135.6%	-2.7%	.	10.2%	-6.5%
COc1ccc(NC(=O)CCCS(=O)(=O)c2nc(-c3ccccc3OC)cc(C(F)(F)F)n2)c(OC)c1	.	?	-11.4%	5.9%	-20.3%	-10.0%
COC(=O)C1=C(C)N(Cc2ccccc2)C(=NCCc2ccccn2)N[C@H]1c1cccc(F)c1	-23.2%	-12.6%	-5.6%	.	?	16.4µM*
COc1ccc(CCN(C)c2ccc(C(N)=O)cc2[N+](=O)[O-])cc1OC	-7.4%	-0.8%	-5.2%	7.7%	-14.9%	29.1µM*
COc1ccccc1Cc1c(C(C)(C)C)nc2c3ccccc3ccn12	-13.3%	.	.	.	2.59µM*	3.26µM*
Cc1cccc(NC(=O)c2sc3nc4c(cc3c2N)CN(C(C)C)CC4)c1	.	-12.6%	-12.1%	9.2%	?	20.6µM*
COc1ccc([N+](=O)[O-])cc1NC(=O)c1ccco1	-5.6%	8.7%	-9.0%	2.5%	0.6%	14.3%
Nc1c(C(=O)Nc2cccc(Cl)c2)sc2nc3c(cc12)CN(Cc1ccccc1)CC3	.	0.1%	-3.8%	11.6%	14.6µM*	7.31µM*
COc1cc(Cn2c3ccc(NC(=O)NCc4ccc(F)cc4)cc3c(=O)n2C)ccc1F	-17.3%	.	.	.	5.17µM*	5.8µM*
CCC1CCc2c(sc(NC(=O)C3c4ccccc4Oc4ccccc43)c2C(=O)OC)C1 (stereo not given)	.	-21.3%	-5.2%	2.1%	10.3µM*	?
NNc1ccccc1C(F)(F)F	-12.0%	-7.5%	-16.3%	50.1µM*	9.0%	3.7%
CCCn1c(=O)[nH]c(=O)c2c1nc(-c1ccc(C#N)cc1)n2CCOC	-8.5%	-4.3%	-9.0%	-1.6%	-16.5%	6.0%
CCC(=O)N1CCN(c2ccnc3cc(Cl)ccc23)CC1	-5.1%	7.8%	-14.0%	4.3%	?	?
COc1ccccc1CN1CC(C(=O)N(C)Cc2[nH]c3ccccc3c2C)CCC1=O (stereo not given)	1.3%	9.1%	-14.0%	6.4%	?	?
COc1ccc(N2C(=O)[C@@H]3[C@H](C2=O)[C@H]2c4ccccc4C=CN2[C@@H]3C(C)=O)cc1	?	-0.7%	-5.8%	7.2%	16.4µM*	?

High-throughput results from PubChem.
